Where two headings read alike, the source gives them in different places.
Legend:
PKN1 = conditions: read-out: apparent Kd, n = 1
PLK4 = conditions: read-out: apparent Kd, n = 1

Substance: Lestaurtinib
- potency estimated from few doses (PKN1; compound concentrations:100 nM and 1000 nM (sheet 'Lestaurtinib' of Supplementary Table 1),run:Lestaurtinib_02624_R2,Plate:MR020): 430 nM
- potency estimated from few doses (PKN1; compound concentrations:100 nM and 1000 nM (sheet 'Lestaurtinib' of Supplementary Table 1),run:Lestaurtinib_02624_R3,Plate:MR020): 513 nM
- potency estimated from few doses (PKN1; compound concentrations:100 nM and 1000 nM (sheet 'Lestaurtinib' of Supplementary Table 1),run:Lestaurtinib_02724_R1,Plate:MR021): 487 nM
- potency estimated from few doses (PKN1; compound concentrations:100 nM and 1000 nM (sheet 'Lestaurtinib' of Supplementary Table 1),run:Lestaurtinib_02724_R2,Plate:MR021): 386 nM
- potency estimated from few doses (PKN1; compound concentrations:100 nM and 1000 nM (sheet 'Lestaurtinib' of Supplementary Table 1),run:Lestaurtinib_02741_R3,Plate:MR023): 518 nM
- potency estimated from few doses (PKN1; compound concentrations:100 nM and 1000 nM (sheet 'Lestaurtinib' of Supplementary Table 1),run:Lestaurtinib_02748_R1,Plate:MR024): 418 nM
- potency estimated from few doses (PKN1; compound concentrations:100 nM and 1000 nM (sheet 'Lestaurtinib' of Supplementary Table 1),run:Lestaurtinib_02748_R2,Plate:MR024): 511 nM
- potency estimated from few doses (PKN1; compound concentrations:100 nM and 1000 nM (sheet 'Lestaurtinib' of Supplementary Table 1),run:Lestaurtinib_02748_R3,Plate:MR024): 440 nM
- potency estimated from few doses (PKN1; compound concentrations:100 nM and 1000 nM (sheet 'Lestaurtinib' of Supplementary Table 1),run:Lestaurtinib_02752_R1,Plate:MR025): 489 nM
- potency estimated from few doses (PKN1; compound concentrations:100 nM and 1000 nM (sheet 'Lestaurtinib' of Supplementary Table 1),run:Lestaurtinib_02752_R2,Plate:MR025): 414 nM
- potency estimated from few doses (PKN1; compound concentrations:100 nM and 1000 nM (sheet 'Lestaurtinib' of Supplementary Table 1),run:Lestaurtinib_02752_R3,Plate:MR025): 448 nM
- potency estimated from few doses (PKN1; compound concentrations:100 nM and 1000 nM (sheet 'Lestaurtinib' of Supplementary Table 1),run:Lestaurtinib_02765_R1,Plate:MR026): 524 nM
- potency estimated from few doses (PKN1; compound concentrations:100 nM and 1000 nM (sheet 'Lestaurtinib' of Supplementary Table 1),run:Lestaurtinib_02765_R3,Plate:MR026): 568 nM
- potency estimated from few doses (PKN1; compound concentrations:100 nM and 1000 nM (sheet 'Lestaurtinib' of Supplementary Table 1),run:Lestaurtinib_02766_R1,Plate:MR027): 532 nM
- potency estimated from few doses (PKN1; compound concentrations:100 nM and 1000 nM (sheet 'Lestaurtinib' of Supplementary Table 1),run:Lestaurtinib_02766_R2,Plate:MR027): 582 nM
- potency estimated from few doses (PKN1; compound concentrations:100 nM and 1000 nM (sheet 'Lestaurtinib' of Supplementary Table 1),run:Lestaurtinib_02766_R3,Plate:MR027): 483 nM
- potency estimated from few doses (PKN1; compound concentrations:100 nM and 1000 nM (sheet 'Lestaurtinib' of Supplementary Table 1),run:Lestaurtinib_02768_R1,Plate:MR028): 403 nM
- potency estimated from few doses (PKN1; compound concentrations:100 nM and 1000 nM (sheet 'Lestaurtinib' of Supplementary Table 1),run:Lestaurtinib_02768_R2,Plate:MR028): 488 nM
- potency estimated from few doses (PKN1; compound concentrations:100 nM and 1000 nM (sheet 'Lestaurtinib' of Supplementary Table 1),run:Lestaurtinib_02768_R3,Plate:MR028): 424 nM
- potency estimated from few doses (PKN1; compound concentrations:100 nM and 1000 nM (sheet 'Lestaurtinib' of Supplementary Table 1),run:Lestaurtinib_02795_R1,Plate:MR022): 453 nM
- potency estimated from few doses (PKN1; compound concentrations:100 nM and 1000 nM (sheet 'Lestaurtinib' of Supplementary Table 1),run:Lestaurtinib_02795_R2,Plate:MR022): 443 nM
- potency estimated from few doses (PKN1; compound concentrations:100 nM and 1000 nM (sheet 'Lestaurtinib' of Supplementary Table 1),run:Lestaurtinib_02795_R3,Plate:MR022): 422 nM
- potency estimated from few doses (PKN1; compound concentrations:100 nM and 1000 nM (sheet 'Lestaurtinib' of Supplementary Table 1),run:Lestaurtinib_02802_R1,Plate:MR029): 473 nM
- potency estimated from few doses (PKN1; compound concentrations:100 nM and 1000 nM (sheet 'Lestaurtinib' of Supplementary Table 1),run:Lestaurtinib_02802_R2,Plate:MR029): 433 nM
- potency estimated from few doses (PKN1; compound concentrations:100 nM and 1000 nM (sheet 'Lestaurtinib' of Supplementary Table 1),run:Lestaurtinib_02802_R3,Plate:MR029): 181 nM
- potency estimated from few doses (PKN1; compound concentrations:100 nM and 1000 nM (sheet 'Lestaurtinib' of Supplementary Table 1),run:Lestaurtinib_03172_R1,Plate:MR031): 435 nM
- potency estimated from few doses (PKN1; compound concentrations:100 nM and 1000 nM (sheet 'Lestaurtinib' of Supplementary Table 1),run:Lestaurtinib_03172_R3,Plate:MR031): 358 nM
- potency estimated from few doses (PKN1; compound concentrations:100 nM and 1000 nM (sheet 'Lestaurtinib' of Supplementary Table 1),run:Lestaurtinib_03252_R2,Plate:MR032): 94.9 nM
- potency estimated from few doses (PKN1; compound concentrations:100 nM and 1000 nM (sheet 'Lestaurtinib' of Supplementary Table 1),run:Lestaurtinib_03260_R1,Plate:MR033): 514 nM
- potency estimated from few doses (PKN1; compound concentrations:100 nM and 1000 nM (sheet 'Lestaurtinib' of Supplementary Table 1),run:Lestaurtinib_03260_R2,Plate:MR033): 559 nM
- potency estimated from few doses (PKN1; compound concentrations:100 nM and 1000 nM (sheet 'Lestaurtinib' of Supplementary Table 1),run:Lestaurtinib_03260_R3,Plate:MR033): 518 nM
- potency estimated from few doses (PLK4; compound concentrations:100 nM and 1000 nM (sheet 'Lestaurtinib' of Supplementary Table 1),run:Lestaurtinib_02339_R1,Plate:MR001): 80.5 nM
- potency estimated from few doses (PLK4; compound concentrations:100 nM and 1000 nM (sheet 'Lestaurtinib' of Supplementary Table 1),run:Lestaurtinib_02339_R2,Plate:MR001): 64.4 nM
- potency estimated from few doses (PLK4; compound concentrations:100 nM and 1000 nM (sheet 'Lestaurtinib' of Supplementary Table 1),run:Lestaurtinib_02339_R3,Plate:MR001): 51.7 nM
- potency estimated from few doses (PLK4; compound concentrations:100 nM and 1000 nM (sheet 'Lestaurtinib' of Supplementary Table 1),run:Lestaurtinib_02364_R2,Plate:MR002): 202 nM
- potency estimated from few doses (PLK4; compound concentrations:100 nM and 1000 nM (sheet 'Lestaurtinib' of Supplementary Table 1),run:Lestaurtinib_02367_R1,Plate:MR003): 62.3 nM
- potency estimated from few doses (PLK4; compound concentrations:100 nM and 1000 nM (sheet 'Lestaurtinib' of Supplementary Table 1),run:Lestaurtinib_02367_R2,Plate:MR003): 75.5 nM
- potency estimated from few doses (PLK4; compound concentrations:100 nM and 1000 nM (sheet 'Lestaurtinib' of Supplementary Table 1),run:Lestaurtinib_02381_R1,Plate:MR004): 71 nM
- potency estimated from few doses (PLK4; compound concentrations:100 nM and 1000 nM (sheet 'Lestaurtinib' of Supplementary Table 1),run:Lestaurtinib_02381_R2,Plate:MR004): 73.6 nM
- potency estimated from few doses (PLK4; compound concentrations:100 nM and 1000 nM (sheet 'Lestaurtinib' of Supplementary Table 1),run:Lestaurtinib_02381_R3,Plate:MR004): 93.7 nM
- potency estimated from few doses (PLK4; compound concentrations:100 nM and 1000 nM (sheet 'Lestaurtinib' of Supplementary Table 1),run:Lestaurtinib_02407_R1,Plate:MR005): 45.6 nM
- potency estimated from few doses (PLK4; compound concentrations:100 nM and 1000 nM (sheet 'Lestaurtinib' of Supplementary Table 1),run:Lestaurtinib_02407_R2,Plate:MR005): 39.3 nM
- potency estimated from few doses (PLK4; compound concentrations:100 nM and 1000 nM (sheet 'Lestaurtinib' of Supplementary Table 1),run:Lestaurtinib_02407_R3,Plate:MR005): 47.3 nM
